Assay results reported in the supplement of paper PMC10981050.
“And” between values parts separate entries of the source, which are not always exact repeats. Equal entries are not always repeated. Structures can show the parent of a compound that is named as a salt.

How the values were obtained:
Test in all cases: cell viability relative to vehicle control; higher = less cytotoxic
Details in all cases: 10 µM
K562 = test system: K562
How it was run: (§1)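 Four leukaemia lines, as CRISPR-edited mutant clones and isogenic wild-type clones, were tested against Selleck bioactive, kinase and epigenetic probe libraries after removal of identity-inconsistent compounds. Cells were exposed to a single 10 µM dose for 48 h, and CellTiter-Glo luminescence was then read. Viability was calculated relative to the on-plate vehicle control.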

MARIMO = test system: MARIMO
How it was run: as §1

MOLM14 = test system: MOLM14
How it was run: as §1

OCI-AML2 = test system: OCI-AML2
How it was run: as §1

Row | SMILES | cell viability (K562; SRSF2 genotype: SRSF2 P95H/wt) | cell viability (K562; SRSF2 genotype: SRSF2 wt/wt) | cell viability (MARIMO; SRSF2 genotype: SRSF2 P95H/wt) | cell viability (MARIMO; SRSF2 genotype: SRSF2 wt/wt) | cell viability (MOLM14; SRSF2 genotype: SRSF2 P95H/wt) | cell viability (MOLM14; SRSF2 genotype: SRSF2 wt/wt) | cell viability (OCI-AML2; SRSF2 genotype: P95H/wt) | cell viability (OCI-AML2; SRSF2 genotype: wt/wt)
1 | Nc1ncc(-c2ccnc(Nc3ccncc3)n2)c(CC2CC2)n1 | 69% and 73.7% | 74.2% | 69.8% | 66.9% | 44.8% | 43.8% | 43.3% | 45.2%
2 | CO[C@@H](C(=O)N1Cc2[nH]nc(NC(=O)c3ccc(N4CCN(C)CC4)cc3)c2C1)c1ccccc1 | 40.2% and 48.7% | 34.3% | 63.3% | 69.4% | 14.3% | 12.9% | 6.56% | 19.3%
3 | CN(CCOc1ccc(NS(C)(=O)=O)cc1)CCc1ccc(NS(C)(=O)=O)cc1 [Dofetilide (Tikosyn)] | 97.8% and 97% | 101% | 97% | 104% | 95.8% | 101% | 99% | 107%
4 | CC(C)NCC(O)COc1ccc(COCCOC(C)C)cc1 (stereo unspecified) [Bisoprolol fumarate] | 94.1% and 90.5% | 89.9% | 93.2% | 94.5% | 83.8% | 91.5% | 93.6% | 99.8%
5 | CC1(C)S[C@@H]2[C@H](NC(=O)[C@H](N)c3ccc(O)cc3)C(=O)N2[C@H]1C(=O)O [Amoxicillin (Amoxycillin)] | 97.3% and 90.7% | 91.7% | 91.2% | 98.5% | 99.7% | 100% | 92.4% | 105%
6 | O=C(/C=C/c1ccc(O)cc1)OC[C@H]1O[C@@H](Oc2c(-c3ccc(O)cc3)oc3cc(O)cc(O)c3c2=O)[C@H](O)[C@@H](O)[C@@H]1O [Tiliroside] | 99.3% and 99.1% | 95.3% | 98.9% | 109% | 100% | 105% | 104% | 111%
7 | CC(C)[C@H]1CC[C@H](C(=O)N[C@H](Cc2ccccc2)C(=O)O)CC1 [Nateglinide (Starlix)] | 103% and 101% | 98.8% | 97.8% | 101% | 97.9% | 99.3% | 105% | 97.5%
8 | COC(=O)N(C)c1c(N)nc(-c2nn(Cc3ccccc3F)c3ncccc23)nc1N [Riociguat (BAY 63-2521)] | 89.6% and 89.1% | 82.6% | 85% | 99% | 90.2% | 94% | 96.3% | 108%
9 | CCOC(=O)c1cc2ccccc2oc1=O [Ethyl Coumarin-3-carboxylate] | 96.8% and 96.2% | 92.9% | 94.3% | 97.2% | 88.7% | 98% | 95% | 96.8%
10 | CCCCCCC(O)C(=O)O (stereo unspecified) [2-Hydroxycaprylic acid] | 103% and 102% | 107% | 101% | 105% | 101% | 109% | 105% | 111%
11 | O=C(NCCCn1ccnc1)c1cc(-c2ccco2)on1 | 87.3% and 91.7% | 87.1% | 68.9% | 79.4% | 45.7% | 44.4% | 77.2% | 72.6%
12 | C=C(C)[C@@H]1CCC2=CC(=O)C[C@@H](C)[C@]2(C)C1 [Nootkatone] | 104% and 105% | 107% | 100% | 95.4% | 105% | 103% | 107% | 103%
13 | COc1ccc(C[C@@H](C)NC[C@H](O)c2ccc(O)c(NC=O)c2)cc1 [Arformoterol Tartrate] | 97.2% and 91.1% | 98.8% | 85.2% | 106% | 86.5% | 90.9% | 109% | 103%
14 | CCCc1cc(C)[nH]c(=O)c1CNC(=O)c1cc(-c2ccc(N3CCN(C(C)C)CC3)nc2)cc2c1cnn2C(C)C | 36.5% and 35% | 30.5% | 81.1% | 80% | 49.8% | 60.8% | 4.14% | 31.8%
15 | O=C(O)P(=O)(O)O [Foscarnet Sodium] | 106% and 108% | 107% | 101% | 108% | 101% | 109% | 112% | 95.6%
16 | OC1CCC(Nc2ncc3nc(Nc4c(F)cc(F)cc4F)n([C@H]4CCOC4)c3n2)CC1 (stereo partly specified) [Tanzisertib(CC-930)] | 101% and 111% | 114% | 116% | 103% | 91.8% | 109% | 117% | 122%
17 | COc1ccc2cccc(CCNC(C)=O)c2c1 [Agomelatine] | 110% and 101% | 104% | 97.7% | 106% | 104% | 102% | 101% | 101%
18 | CC#CC(=O)N1CC[C@@H](n2c(=O)n(-c3ccc(Oc4ccccc4)cc3)c3c(N)ncnc32)C1 [ONO-4059 (GS-4059) hydrochloride] | 91% and 102% | 95.7% | 97.2% | 107% | 91.4% | 95.8% | 91% | 88.9%
19 | CCCCCCOC(=O)c1cc(=O)c(O)c2c(O)c(O)c(OC)cc2c1 | 14.8% and 16.8% | 46.8% | 45.2% | 45.2% | 61.5% | 58.9% | 19.8% | 42.4%
20 | O=C1C(=Cc2cccnc2)C(=O)c2ccccc21 | 110% and 102% | 116% | 94.2% | 102% | 89% | 99.4% | 102% | 102%
21 | CCc1ccc(OCc2ccccc2C(=O)Nc2ccc3nc(C)cc(N)c3c2)cc1 | 0.54% and 0.5% | 0.47% | 0.43% | 0.59% | 0.48% | 0.57% | 0.44% | 0.53%

Row | SMILES | cell viability (K562; SRSF2 genotype: SRSF2 P95H/wt) | cell viability (K562; SRSF2 genotype: SRSF2 wt/wt) | cell viability (MARIMO; SRSF2 genotype: SRSF2 P95H/wt) | cell viability (MARIMO; SRSF2 genotype: SRSF2 wt/wt) | cell viability (MOLM14; SRSF2 genotype: SRSF2 P95H/wt) | cell viability (MOLM14; SRSF2 genotype: SRSF2 wt/wt) | cell viability (OCI-AML2; SRSF2 genotype: P95H/wt) | cell viability (OCI-AML2; SRSF2 genotype: wt/wt)
22 | Oc1ccc([C@H]2COc3cc(O)ccc3C2)cc1 [Equol] | 90.4% and 101% | 103% | 99.9% | 104% | 95.2% | 104% | 92% | 88.4%
23 | CC(C)CCn1c(CN2CCN(C(=O)C3CC3)CC2)nc2c1c(=O)n(C)c(=O)n2C | 105% and 116% | 112% | 99.7% | 102% | 105% | 104% | 114% | 116%
24 | CC1CCc2cc(F)cc3c(=O)c(C(=O)O)cn1c23 (stereo unspecified) [Flumequine] | 96.6% and 94.5% | 97.5% | 95.6% | 104% | 95.1% | 102% | 96.3% | 107%
25 | N#C[C@@H]1C[C@@H]2C[C@@H]2N1C(=O)[C@@H](N)C12CC3CC(CC(O)(C3)C1)C2 | 107% and 99.7% | 107% | 97.6% | 88.9% | 96.7% | 99.5% | 96.6% | 108%
26 | Cc1ccc(O)c(O)c1 [4-Methylcatechol] | 94.8% and 90.4% | 98.3% | 61.1% | 89.5% | 75.4% | 85.3% | 94% | 90.9%
27 | CC(C)=CCC[C@](C)(O[C@@H]1O[C@H](CO[C@@H]2O[C@H](CO)[C@@H](O)[C@H](O)[C@H]2O)[C@@H](O)[C@H](O)[C@H]1O)[C@H]1CC[C@]2(C)[C@@H]1[C@H](O)C[C@@H]1[C@@]3(C)CC[C@H](O[C@@H]4O[C@H](CO)[C@@H](O)[C@H](O)[C@H]4O[C@@H]4O[C@H](CO)[C@@H](O)[C@H](O)[C@H]4O)C(C)(C)[C@@H]3CC[C@]12C [Ginsenoside Rb1] | 103% and 102% | 105% | 103% | 112% | 103% | 102% | 101% | 111%
28 | COc1cc2nc(N3CCN(C(=O)C4CCCO4)CC3)nc(N)c2cc1OC (stereo unspecified) [Terazosin HCl Dihydrate] | 101% and 95.7% | 97% | 101% | 105% | 99.1% | 96.2% | 94.8% | 103%
29 | C=C(C)C1CC=C(C=NO)CC1 (stereo unspecified) [Perillartine] | 100% | 98.3% | 104% | 105% | 93% | 99.8% | 100% | 112%
30 | CCc1ccc(CCOc2ccc(CC3SC(=O)NC3=O)cc2)nc1 (stereo unspecified) [Pioglitazone (Actos)] | 98.5% and 116% | 109% | 104% | 103% | 102% | 108% | 111% | 103%
31 | COc1ccc(CCC(=O)N(c2nccc3ccccc23)[C@@H]2CCCNC2)cc1 | 91.8% and 90.5% | 85.2% | 79% | 93.4% | 80.5% | 85.3% | 91% | 91.2%
32 | CC1(C)CCC2(C(=O)O)C(O)CC3(C)C(=CCC4C5(C)CC(O)C(O)C(C)(CO)C5CCC43C)C2C1 (stereo unspecified) [Polygalacic acid] | 103% and 102% | 103% | 101% | 98.5% | 109% | 100% | 104% | 94.9%
33 | CC1(C)CC[C@]2(C(=O)O[C@@H]3O[C@H](CO)[C@@H](O)[C@H](O)[C@H]3O)CC[C@]3(C)C(=CC[C@@H]4[C@@]5(C)CC[C@H](O[C@@H]6O[C@H](C(=O)O)[C@@H](O)[C@H](O)[C@H]6O)C(C)(C)[C@@H]5CC[C@]43C)[C@@H]2C1 [Chikusetsusaponin IVa] | 100% and 103% | 106% | 103% | 114% | 102% | 105% | 104% | 111%
34 | COCC1=C(C(=O)OC(C)OC(=O)OC(C)C)N2C(=O)[C@@H](NC(=O)/C(=N\OC)c3csc(N)n3)[C@H]2SC1 (stereo partly specified) [Cefpodoxime proxetil] | 103% and 105% | 92.6% | 91.9% | 100% | 90.4% | 95.7% | 90.3% | 94.9%
35 | CCCCCCCC/C=C\CCCCCCCC(=O)OCC [Ethyl Oleate] | 101% and 94.1% | 97.8% | 86.5% | 100% | 92.3% | 95% | 88.7% | 93.7%
36 | Cc1ccc2c(c1)c1c(n2CCc2ccc(C)nc2)CCN(C)C1 [Latrepirdine 2HCl] | 88.7% and 89.9% | 80.2% | 73.8% | 82% | 74.4% | 84.6% | 73.7% | 76%
37 | CN(C)CC/C=C1/c2ccccc2COc2ccc(CC(=O)O)cc21 [Olopatadine hydrochloride (Opatanol)] | 105% and 106% | 102% | 101% | 114% | 107% | 104% | 95.4% | 105%
38 | O=C(Nc1ccc(Br)cc1)c1c(O)cccc1O [Resorantel] | 17.7% and 15.3% | 19.6% | 38.7% | 39.3% | 17.5% | 11.8% | 4.86% | 14.2%
39 | C=CC(=O)Nc1cccc(Oc2nc(Nc3ccc(N4CCN(C)CC4)cc3)ncc2Cl)c1 | 19.3% and 33.1% | 34.2% | 29.4% | 18.8% | -0.04% | -0.03% | 0.39% | 5.07%
40 | CNc1nc(Nc2cn(C(C)(C)C#N)nc2C)ncc1C(F)(F)F | 101% and 102% | 103% | 101% | 108% | 98.8% | 101% | 102% | 105%
41 | Cc1c(OCC(F)(F)F)ccnc1C[S+]([O-])c1nc2ccccc2[nH]1 (stereo unspecified) [Lansoprazole] | 98% and 96.2% | 90% | 98.6% | 104% | 103% | 95.5% | 91.7% | 102%
42 | CCC1=C[C@@H]2CN(C1)Cc1c([nH]c3ccccc13)[C@@](C(=O)OC)(c1cc3c(cc1OC)N(C)[C@H]1[C@@](O)(C(=O)OC)[C@H](OC(C)=O)[C@]4(CC)C=CCN5CC[C@]31[C@@H]54)C2 [Vinorelbine Tartrate] | 15% and 35% | 31.6% | 7.46% | 7.57% | 0.68% | 0.99% | 1.63% | 3.83%
